Measured values as given in PubChem BioAssay AID651640 (Broad Institute, 2012).
The campaign covered roughly 350,000 compounds. About 6,000 (1.7%) were called active. Inconclusive results (about 5%) are left out. This excerpt belongs to a sample that is enriched for actives. Unmarked numbers belong to inactive results. Cut-off read from the data, not from the text of the source: active = CPE inhibition above about 20% (passing the limit was not always enough); inconclusive = no clear call, values can overlap the other calls; tested in BHK-21 cells.

Test: inhibitors of DENV2 cytopathic effect, primary screen, cell-based, plate reader, single concentration (AID 651640);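 note: 0% = median of neutral control wells and 100% = median of positive control wells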
Conditions: DENV2-infected cells, cytopathic effect rescue, at 9.99 µM, hits give high values

| Structure (SMILES) | CPE inhibition |
| --- | --- |
| Cc1noc(C)c1NC(=O)Nc1ccc2c(c1)C(=O)N([C@H](C)CO)C[C@H](C)[C@H](CN(C)C(=O)C1CCCCC1)OCCCC[C@@H](C)O2 | -8% |
| C[C@@H]1CN([C@H](C)CO)C(=O)c2cc(NC(=O)CCCCCC(=O)Nc3ccccc3N)ccc2O[C@@H]1CN(C)Cc1ccncc1 | -1.11% |
| COCC(=O)Nc1ccc2c(c1)OC[C@@H](C)N(C(=O)c1cnccn1)C[C@H](C)[C@H](OC)CN(C)C2=O | -10.2% |
| CS(=O)(=O)N1[C@@H](C#N)[C@H](c2ccc(C#CC3CCCCC3)cc2)[C@@H]1CO | -6.42% |
| O=C(C1CCN(S(=O)(=O)c2ccc(Br)s2)CC1)N1CCN(c2ccccc2)CC1 | -4.17% |
| Cc1noc(C)c1S(=O)(=O)N(C)C[C@@H]1OCCCC[C@H](C)Oc2ccc(NC(=O)NC3CCCCC3)cc2C(=O)N([C@@H](C)CO)C[C@H]1C | -11.4% |
| CCS(=O)(=O)Nc1ccc(C(=O)NCCSc2ccccc2)cc1 | 32% (active) |
| CN(C)CC(=O)N1CC2(C1)[C@H](c1ccccc1)[C@H](CO)N2C(=O)C1CC1 | 24.3% (active) |
| C/C=C/c1ccc2c(c1)O[C@H](CN(C)C(C)=O)[C@H](C)CN([C@H](C)CO)S2(=O)=O | -7.9% |
| O=C(NCc1ccccc1)C1CNCC(C(=O)NCc2ccccc2)C1 (stereo unspecified) | -5.52% |
| COc1ccccc1NC(=O)N1C[C@H]2[C@@H](c3ccccc31)[C@@H](CO)N2C(=O)C1CCCC1 | -7.24% |
| O=C(COc1ccccc1)Nc1ccc(C(=O)N2CCCC2)cc1 | -2.25% |
| COc1ccc(OC)c(/C(C)=N\NC(=O)c2cc3cc(Cl)ccc3n2C)c1 | 69.2% (active) |
| CO[C@@H]1CN(C)C(=O)c2cc(NC(C)=O)ccc2OC[C@@H](C)N(C(=O)NC2CCCCC2)C[C@H]1C | -11% |
| COCC(=O)Nc1ccc2c(c1)[C@H]1C[C@H](CC(=O)OC)O[C@@H](CO)[C@H]1O2 | -10.3% |
| O=C(NCC[C@H]1CC[C@H](NC(=O)C2CC2)[C@@H](CO)O1)c1ccc(F)cc1 | -6.48% |
| CCC(=O)N1CC2(C1)CN(Cc1ccccc1Cl)[C@@H](CO)c1[nH]c3cc(OC)ccc3c12 | 1.97% |
| COc1ccc(-c2sc3ccccc3c2-c2ccc(OCCN3CCOCC3)cc2)cc1 | 9.44% |
| Cc1ccc([C@H]2N[C@]3(CCCN(Cc4ccccc4)C3=O)[C@H]3C(=O)N(Cc4ccccc4)C(=O)[C@@H]23)cc1 | 12.7% |
| C/C=C/c1ccc([C@@H]2[C@@H](CO)N(CC3CCCC3)C23CN(S(=O)(=O)CC)C3)cc1 | -5.75% |
| COC(=O)CN1C(=O)[C@H]2[C@@H](/C=C/c3ccccc3)N3C(=O)CN(Cc4ccccc4)C(=O)[C@@]3(Cc3ccccc3)[C@H]2C1=O | -11.1% |
| CCCC(=O)N1CCC2(CC1)CN(C(=O)C1CCCCC1)[C@@H](CO)c1[nH]c3cc(OC)ccc3c12 | 0.105% |

| Structure (SMILES) | CPE inhibition |
| --- | --- |
| C[C@H]1CN([C@@H](C)CO)C(=O)c2c(c3ccccc3n2C)-c2ccccc2CO[C@H]1CN(C)Cc1ccc2c(c1)OCO2 | -9.95% |
| O=C(c1ccncc1)N1CC[C@@H]2[C@H]1c1cc(Br)ccc1N[C@@H]2CO | -10.3% |
| CCC(CO)Oc1cc(NC(=O)c2cccc(F)c2)c2ncn(C(C)C)c2c1 (stereo unspecified) | -10.5% |
| COc1ccc2c3c([nH]c2c1)[C@@H](CO)N(Cc1ccccc1F)CC31CN(C(=O)C2CC2)C1 | 2.19% |
| CN1C(=O)c2cc(NC(=O)C3CCCC3)ccc2OC[C@H]2O[C@@H](CC(=O)NCCc3ccncc3)CC[C@H]21 | 5.23% |
| C[C@H](CO)N1C[C@H](C)[C@H](CN(C)Cc2cccc(F)c2)Oc2ncc(C#CCN(C)C)cc2C1=O | -7.01% |
| CC(C)NC(=O)N1C[C@@H]2[C@H](c3ccccc31)[C@@H](CO)N2Cc1ccc(Cl)cc1 | 47.3% (active) |
| COc1ccc(NC(=O)c2cn(-c3ccccc3)nc2SC)cc1 | 30.9% (active) |
| CO[C@@H]1CN(C)C(=O)c2ccc(NC(=O)Nc3ccccc3)cc2OC[C@@H](C)N(C(=O)Nc2c(C)noc2C)C[C@@H]1C | -2.63% |
| C/C=C(\C)C(=O)NCCN1C2=NC[C@H](Cc3ccc(O)cc3)N2C[C@@H]1Cc1ccc(OC)cc1 | 77.3% (active) |
| O=C(C1CCCN(S(=O)(=O)c2ccccc2)C1)N1CCN(c2ccc(F)cc2)CC1 (stereo unspecified) | -0.979% |
| COc1ccc2c3c([nH]c2c1)[C@H](CO)N(Cc1nccs1)CC31CCN(C(=O)C2CCC2)CC1 | -3.4% |
| C[C@]1(C(=O)NCCc2c[nH]c3ccccc23)C=C[C@@H](Cc2ccccc2)N1C(=O)c1ccccc1 | 40.2% (active) |
| CCCNC(=O)N1C[C@H](C)[C@H](OC)CN(C)C(=O)c2cc(NC(=O)CC)ccc2OC[C@H]1C | -0.559% |
| COc1ccc(NC(=O)Nc2ccc3c(c2)C(=O)N([C@@H](C)CO)C[C@H](C)[C@@H](CN(C)Cc2ccc4c(c2)OCO4)O3)cc1 | 31.5% (active) |
| O=C(C[C@@H]1C[C@@H]2c3cc(NC(=O)NC4CCCC4)ccc3O[C@@H]2[C@@H](CO)O1)NCc1ccccc1 | -0.285% |
| C[C@@H]1CN([C@H](C)CO)C(=O)c2cccc(NC(=O)CCCCCC(=O)Nc3ccccc3N)c2O[C@H]1CN(C)Cc1ccc(Oc2ccccc2)cc1 | -13.3% |
| COc1ccc(NC(=O)Nc2ccc3c(c2)CC(=O)N([C@@H](C)CO)C[C@@H](C)[C@@H](CN(C)Cc2ccc(C(F)(F)F)cc2)O3)cc1 | -24.3% |
| O=C1CCC/C=C/C[C@@H](CC(=O)N(CCO)Cc2ccccc2)C(=O)NC[C@H](c2ccccc2)O1 | 85.4% (active) |
| COc1ccc(NC(=O)Nc2ccc3c(c2)C(=O)N([C@H](C)CO)C[C@@H](C)[C@@H](CN(C)C(=O)NC(C)C)OCCCC[C@H](C)O3)cc1 | 4.29% |
| O=C(c1cnccn1)N1CC2(C1)[C@H](c1ccccc1)[C@H](CO)N2C(=O)c1ccccc1 | -6.13% |
| COc1ccc(S(=O)(=O)Nc2cccc3c2O[C@@H](CN(C)C(=O)Nc2cccc4ccccc24)[C@H](C)CN([C@@H](C)CO)C3=O)cc1 | -9.92% |

| Structure (SMILES) | CPE inhibition |
| --- | --- |
| COCC(=O)N1CC2(C1)CN(Cc1ccccc1F)[C@@H](CO)c1[nH]c3cc(OC)ccc3c12 | 11.2% |
| COc1ccc2c3c([nH]c2c1)[C@H](CO)N(C(=O)Nc1ccc(F)cc1)CC31CN(S(=O)(=O)c2cccc(F)c2)C1 | 1.82% |
| CO[C@H]1CN(C)C(=O)c2ccc(NC(=O)C3CC3)cc2OC[C@@H](C)N(C(=O)CN2CCOCC2)C[C@H]1C | 41.3% (active) |
| C[C@@H](O)C#Cc1ccc([C@@H]2[C@@H](CO)N3CCCCN(C(=O)c4ccc(F)cc4)C[C@@H]23)cc1 | 2.55% |
| COCC(=O)Nc1ccc2c(c1)C(=O)N(C)C[C@@H](OC)[C@@H](C)CN(C(=O)c1ccccc1)[C@@H](C)CO2 | 0.375% |
| COC(=O)C[C@@H]1C[C@H]2c3cc(NC(=O)NC4CCCC4)ccc3O[C@H]2[C@H](CO)O1 | 0.692% |
| Cc1ccc(S(=O)(=O)Nc2ccc3c(c2)C(=O)N([C@H](C)CO)C[C@H](C)[C@@H](CN(C)S(=O)(=O)c2cn(C)cn2)OCCCC[C@H](C)O3)cc1 | 39.2% (active) |
| COc1ccc(-c2cn(CC[C@H]3CC[C@@H](NC(=O)CCN4CCCCC4)[C@H](CO)O3)nn2)cc1 | -5.26% |
| COC(=O)CCCCCCC(=O)Nc1ccc(C2OC(CSc3nc(-c4ccccc4)c(-c4ccccc4)o3)CC(c3ccc([N+](=O)[O-])cc3)O2)cc1 (stereo unspecified) | -6.28% |
| CC(C)NC(=O)N(C)C[C@@H]1OCCCC[C@@H](C)Oc2ccc(NC(=O)c3ccccc3)cc2C(=O)N([C@@H](C)CO)C[C@H]1C | 3.29% |
| Cc1cccc(-c2ccc([C@@H]3[C@H](CO)N4CCCCN(Cc5ccncc5)C[C@@H]34)cc2)c1 | -6.55% |
| CC(C)NC(=O)N(C)C[C@H]1OCCCC[C@H](C)Oc2ccc(NS(=O)(=O)c3cccs3)cc2C(=O)N([C@H](C)CO)C[C@@H]1C | -5.44% |
| COc1ccc(S(=O)(=O)N(C)C[C@H]2Oc3ccc(NC(=O)CCC(F)(F)F)cc3CC(=O)N([C@H](C)CO)C[C@@H]2C)cc1 | 15.8% |
| COCC#Cc1ccc2c(c1)O[C@H](CN(C)C(=O)CN(C)C)[C@@H](C)CN([C@H](C)CO)S2(=O)=O | -5.36% |
| CCS(=O)(=O)N1Cc2cc(C(=O)N(C)C)nc(-c3cccc(-c4ccc(C#N)cc4)c3)c2[C@H]1CCO | 20.3% (active) |
| COCC#Cc1cnc2c(c1)C(=O)N([C@H](C)CO)C[C@H](C)[C@H](CN(C)C(=O)Cc1cccnc1)O2 | -4.96% |
| CC(Oc1ccccc1)C(=O)Nc1c2c(nn1-c1ccccc1)CS(=O)C2 (stereo unspecified) | 2.29% |
| c1ccc(-c2ccc(OCCN3CCOCC3)cc2)cc1 | 27.1% (active) |
| C[C@H](CO)N1C[C@H](C)[C@H](CN(C)Cc2ccc(C(F)(F)F)cc2)Oc2ccc(NC(=O)CCCCCC(=O)Nc3ccccc3N)cc2CC1=O | 30.6% (active) |
| Cc1ccc2c(c1)NC(=O)[C@@]1(C)[C@@H](c3ccccc3)[C@H]3COc4ccc(Cl)cc4[C@@H]3N1C2=O | 82.7% (active) |
| C[C@@H]1CCCCO[C@H](CN(C)S(=O)(=O)c2cccs2)[C@@H](C)CN([C@H](C)CO)C(=O)c2cc(NC(=O)Nc3ccccc3)ccc2O1 | 9.31% |
| OC[C@@H]1[C@H](c2ccc(C#Cc3ccccc3)cc2)[C@@H]2CN(Cc3cncnc3)CCCCN12 | 4.64% |
